The text below walks through data of PubChem BioAssay (NCATS).

“And” between values parts separate entries of the source, which are not always exact repeats. Equal values may be shown once. Values without a mark were called inactive. Records with an inconclusive call do not appear. The source made the active and inactive calls. The call rests on the fitted dose curve; in most records, active means well fitted curve in the direction sought with a large enough effect; inconclusive means small, poorly fitted or top-dose-only effect, or another doubt; inactive means no such curve, though single readings can be large; an effect the other way counts as inactive or inconclusive.

In assay [1] the target is Calcium and integrin-binding protein 1 (Homo sapiens) (UniProt Q99828). Kind of assay: Primary qHTS for Identification of Calcium Integrin Binding Protein 1 (CIB1) Competitor (AID 1508620).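 Further: GST tagged CIB1 binding a fluorescein labelled alphaIIb integrin peptide tracer; top concentration of the series differs between compounds.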 Put shortly: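 CIB1-GST (1 uM final) and compound incubated 15 min at room temperature before adding FITC-alphaIIb peptide tracer (100 nM final). Competition for binding read by fluorescence polarization (ex 480, em 540) after another 15 min at room temperature.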
Background: qHTS replaces the single test concentration by a dilution series.

Assay [2] can be described thus: Primary qHTS for inhibitors of nuclear receptor binding SET domain protein 2 (NSD2) in an isogenic RCH-ACV NSD2 p.E1099K mutant (9B) (AID 1645876). Further: potency means the concentration at half of the fitted maximal effect; nearly all actives have a fitted effect of over 70% in size.
For assay [3], the target named is Glutathione peroxidase 1 (Homo sapiens) (UniProt P07203). The assay can be described thus: Primary qHTS Assay for Inhibitors of Recombinant Selenoprotein Glutathione Peroxidase 1 (GPX1) (AID 1845191). Further: nearly all actives have a fitted effect of over 65% in size. Put shortly: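 NADPH consumption tracked by fluorescence at 340/450 nm between t=0 and t=15 min, room temperature. Final mix: 10 nM GPX1, 100 nM glutathione reductase, 1 mM GSH, 0.5 mM NADPH, 0.5 mM cumene hydroperoxide, 0.01% BSA; 30 min compound–enzyme preincubation.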

The target in assay [4] is Phospholipid hydroperoxide glutathione peroxidase GPX4 (Homo sapiens) (UniProt P36969). The assay can be described thus: Primary qHTS Assay for Inhibitors of Recombinant Selenoprotein Glutathione Peroxidase 4 (GPX4) (AID 1845192). Further: nearly all actives have a fitted effect of over 65% in size. The following applies: outcome: dose series up to 50 µM unless noted. Put shortly: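 NADPH consumption followed by fluorescence at 340/450 nm, t=0 and after 15 min at room temperature. Reaction started with cumene hydroperoxide (0.5 mM final) after 30 min compound–GPX4 preincubation; final 200 nM GPX4, 100 nM GR, 1 mM GSH, 0.5 mM NADPH.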

The target of assay [5] is Luciferin 4-monooxygenase (Photinus pyralis) (UniProt P08659). Kind of assay: Primary firefly luciferase (FLuc) qHTS assay for identification of artifact compounds. (AID 1845220). Further: nearly all actives have a fitted effect of over 60% in size. Put shortly:
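FLuc 10 nM; luciferin 10 uM; ATP 10 uM; Tris-acetate pH 7.6, Mg-acetate 10 mM; 15 min RT preincubation; 5 min reaction; luminescence.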

In assay [6] the test system is Nanoluciferase (engineered Oplophorus gracilirostris luciferase). Kind of assay: Primary Nanoluciferase (NLuc) qHTS assay for identification of artifact compounds. (AID 1845222).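 Further: NLuc secreted into diluted conditioned medium of S16 cells.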 Summed up:
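NLuc from S16 cell medium (1:55) plus test compounds, 15 min, room temperature. Luminescence after Nano-Glo (1:100) addition, 5 min.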

Another assay has as its system C33A. Kind of assay: Primary qHTS to identify gynecologic anti-cancer compounds using libraries of approved drugs and bioactive compounds (AID 1345084). Further: nearly all actives have a fitted effect of over 55% in size. Further: potency means the concentration at half of the fitted maximal effect. The following applies: Gynecologic cancer cell panel viability, ATPlite luminescence, 48 h; series mostly up to 57.5 µM. Put shortly: (§1)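 48 h compound exposure at 37 C, 5% CO2; five-point qHTS. ATPlite luminescence readout of cell ATP.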

Another assay deals with CASKI. Described as above. The note with it: Gynecologic cancer cell panel viability, ATPlite luminescence, 48 h; series mostly up to 57.5 µM. Summed up: as §1
On the technique in general: In ATP-based viability assays light output follows the ATP content of the culture.

A further assay relates to Es-2. The description is as above. The following applies: Gynecologic cancer cell panel viability, ATPlite luminescence, 48 h; series mostly up to 57.5 µM. Summed up: as §1
The next assay has as its system HeLa. The description is as above. The note with it: Gynecologic cancer cell panel viability, ATPlite luminescence, 48 h; series mostly up to 57.5 µM. Put shortly:
as §1

In the next assay the test system is Hek293T. The description is as above. The note with it: Gynecologic cancer cell panel viability, ATPlite luminescence, 48 h, control line for the selectivity index; series mostly up to 57.5 µM. Summed up: as §1
The test system of another assay is JEG-3. Described as above. The note with it: Gynecologic cancer cell panel viability, ATPlite luminescence, 48 h; series mostly up to 57.5 µM. Put shortly:
as §1

The next assay has as its system OV90. The assay is described as above. The note with it: Gynecologic cancer cell panel viability, ATPlite luminescence, 48 h; series mostly up to 57.5 µM. Put shortly: as §1
Another assay deals with Tov-21-G. The assay is described as above. The note with it: Gynecologic cancer cell panel viability, ATPlite luminescence, 48 h; series mostly up to 57.5 µM. Summed up:
as §1

In another assay the test system is Tov112D. Described as above. The following applies: Gynecologic cancer cell panel viability, ATPlite luminescence, 48 h; series mostly up to 57.5 µM. Summed up: as §1
Assay [7] can be described thus: Primary qHTS for inhibitors of nuclear receptor binding SET domain protein 2 (NSD2) in an RCH-ACV wild type WT cells (2C) (AID 1645877). Further: potency means the concentration at half of the fitted maximal effect; nearly all actives have a fitted effect of over 70% in size.
Assay [8] is described as follows: Primary fluorescence-based thiol-reactive (MSTI) qHTS assay for identification of artifact compounds. (AID 1845221). Further: nearly all actives have a fitted effect of over 65% in size. Further: potency means the concentration at half of the fitted maximal effect. Summed up: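 First, 4 uM MSTI in 2% DMSO/PBS pH 7.4 was dispensed; next, compounds were added; then plates sat 1 h at room temperature without light. Finally, emission at 598 nm was recorded.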
Assay [9] is described as follows: Primary redox qHTS assay for identification of artifact compounds. (AID 1845223). Put shortly:
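Redox-cycling detection via DTT (250 uM final) oxidation coupled to Amplex Red (25 uM)/HRP (250 mU/mL) in HBSS. 15 min preincubation plus 30 min after DTT, room temperature. Ex/Em 525/598 nm; 4-parameter Hill fit against DMSO and 10 uM DA3003.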

The next assay relates to PA-1. The assay can be described thus: Primary qHTS to identify gynecologic anti-cancer compounds using libraries of approved drugs and bioactive compounds (AID 1345084). Further: nearly all actives have a fitted effect of over 55% in size. Further: potency means the concentration at half of the fitted maximal effect. The following applies: Gynecologic cancer cell panel viability, ATPlite luminescence, 48 h; series mostly up to 57.5 µM. Put shortly: as §1
Assay [10] relates to Zika virus NS2B-NS3 protease (linked construct). Kind of assay: Primary screen NINDS Rhodamine qHTS for Zika virus inhibitors (AID 1347160). Further: nearly all actives have a fitted effect of over 55% in size. Put shortly: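 Each compound, titrated, sat 15 min with 25 nM linked protease before 1.5 microM Rhodamine110 substrate went in. Fluorescence gain over the next 15 min, in pH 8.0 Tris with Tween 20, gave Hill-fitted curves.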

Calcium and integrin-binding protein 1 (Homo sapiens), sequence (Q99828 whole entry, looked up): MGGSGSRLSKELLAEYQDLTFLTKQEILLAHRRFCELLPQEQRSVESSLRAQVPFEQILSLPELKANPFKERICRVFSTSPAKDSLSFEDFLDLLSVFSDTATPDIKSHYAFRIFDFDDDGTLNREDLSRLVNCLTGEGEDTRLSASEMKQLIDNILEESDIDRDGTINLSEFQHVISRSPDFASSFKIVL
Glutathione peroxidase 1 (Homo sapiens), sequence (P07203 whole entry, looked up): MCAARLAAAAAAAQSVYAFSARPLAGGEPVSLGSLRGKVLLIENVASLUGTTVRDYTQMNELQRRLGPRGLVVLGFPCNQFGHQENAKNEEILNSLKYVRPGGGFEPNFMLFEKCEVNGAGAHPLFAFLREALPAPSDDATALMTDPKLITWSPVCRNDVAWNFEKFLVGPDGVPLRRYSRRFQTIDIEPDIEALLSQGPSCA
Phospholipid hydroperoxide glutathione peroxidase GPX4 (Homo sapiens), sequence (P36969 whole entry, looked up): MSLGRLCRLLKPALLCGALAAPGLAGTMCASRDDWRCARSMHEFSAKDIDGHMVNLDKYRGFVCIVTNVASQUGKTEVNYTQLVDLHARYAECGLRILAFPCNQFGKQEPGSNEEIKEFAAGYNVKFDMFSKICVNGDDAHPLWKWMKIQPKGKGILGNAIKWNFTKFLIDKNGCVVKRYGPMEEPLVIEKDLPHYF

`O=S(=O)(c1cccc2ccccc12)n1ccc2ccc(N3CCN4CCCC4C3)cc21` (centres undefined): the result in assay [1] was inactive. Besides, the Potency in assay [2] was 14.5 µM (active). Besides, the Potency result (in [3]; in assay [4]; in assay [5]; in assay [6]; in the assay on C33A; with CASKI) was “inactive” throughout. The Potency entry in the assay with Es-2, in the assay with HeLa, in the assay on Hek293T, in the assay with JEG-3, with OV90 and in the assay on Tov-21-G was “inactive” in each case. In addition, the Potency entry with Tov112D was “inactive”.

On to `COc1cccc(CNC(=O)Nc2nc(-c3ccncc3)cs2)c1`, for which the outcome in assay [1] was inactive. Besides, the Potency in assay [2] was 7.28 µM (active); in [7], 1.63 µM (active). The Potency entry in assay [3], in [4], in [5], in [8], in assay [6] and in assay [9] was “inactive” each time. In addition, the Potency result in the assay on C33A, in the assay on CASKI, in the assay with Es-2, in the assay on Hek293T, in the assay on JEG-3 and in the assay with OV90 was “inactive” each time. For the same compound, the Potency entry with PA-1, with Tov-21-G and in the assay with Tov112D was “inactive” in each case.

Regarding `CCN(CCCOc1ccc2c(Nc3cc(CC(=O)Nc4cccc(F)c4)[nH]n3)ncnc2c1)CCOP(=O)(O)O`, the Potency entry (in assay [10]; in assay [4]; in [5]; in [8]; in the assay on C33A; with Es-2) was “inactive” throughout. The Potency entry with HeLa, in the assay on Hek293T, in the assay on JEG-3 and in the assay on OV90 was “inactive” throughout. In assay [1], the result was inactive. Moreover, the Potency in assay [2] was 5.9 µM (active); in assay [7] it was 32.5 nM (active) and 37.2 nM (active).

In the case of `O=C(c1ccc(F)c(F)c1Nc1ccc(I)cc1F)N1CC(O)(C2CCCCN2)C1` (centres undefined), the Potency entry in [10], in assay [3], in [4], in assay [5], in assay [8] and in assay [6] was “inactive” throughout. The Potency result (in [9]; in the assay on Hek293T; in the assay with JEG-3) was “inactive” throughout. In addition, the outcome in [1] was inactive. In addition, the Potency in assay [2] was 20.5 µM (active); in assay [7], 18.3 µM (active); in the assay on C33A, 35.5 µM (active); in the assay with CASKI, 28.2 µM (active).

In the case of `CC(C)N(CCCNC(=O)Nc1ccc(C(C)(C)C)cc1)C[C@H]1O[C@@H](n2cc(Br)c3c(N)ncnc32)[C@H](O)[C@@H]1O`, the outcome in assay [1] was inactive. The Potency in assay [2] is 12.9 µM (active) and 16.6 µM (active); in assay [7] it was 12.9 µM (active) and 14.8 µM (active). Also, the Potency entry (in assay [3]; in [4]; in assay [5]; in [8]; in assay [6]; in the assay on C33A) was “inactive” throughout. The Potency result in the assay on CASKI, with Es-2, in the assay on HeLa, in the assay with Hek293T, in the assay on JEG-3 and in the assay on OV90 was “inactive” in each case. Also, the Potency result in the assay with Tov-21-G and with Tov112D was “inactive” each time.

Consider `CC(=O)C1=C(O)C2c3c[nH]c4cccc(c34)CC2C(C)(C)N(C)C1=O` (centres undefined), for which the Potency result (in [10]; in assay [4]; in [5]; in the assay on HeLa; in the assay with Hek293T; in the assay with JEG-3) was “inactive” throughout. For the same compound, the Potency result in the assay with OV90, in the assay with Tov-21-G and in the assay on Tov112D was “inactive” in each case. In addition, the result in [1] was inactive. Further, the Potency in assay [2] is 18.3 µM (active); in assay [8] it was 3.36 µM (active).
